# High-throughput results deposited in PubChem by several laboratories.
# SARS 3CLpro inh = SARS-CoV 3CLpro protease inhibition; recombinant SARS-CoV 3CLpro, quenched FRET peptide cleavage; 290,000 tested, 0.14% active; inhibition, % at 6 µM; in the data active means inhibition above about 12%
# Autofluor counter = compound fluorescence in toxin protease inhibitor counterscreen | compound autofluorescence counterscreen, microsphere flow cytometry; hits give high values | fluorescence intensity (no concentration beside the values) | 360,000 tested, 3.1% active; in the data active means fluorescence intensity above about 16000; inconclusive means no clear call, values can overlap the other calls
# BoNT-F LC inh = inhibitors of Botulinum neurotoxin F light chain protease | Multiplex microsphere protease cleavage assay, flow cytometry | inhibition, % at 10 µM | 360,000 tested, 0.22% active | AID 588497; in the data active means inhibition above about 35%, passing the limit was not always enough; inconclusive means no clear call, values can overlap the other calls; further: plate controls were buffer without enzyme for full effect and enzyme alone for no effect
# Anthrax LF prot = blocks Bacillus anthracis lethal factor protease | P15917 | multiplex microsphere protease cleavage assay, LF | 360,000 tested, 0.12% active | inhibition, % at 10 µM; further: plate controls were buffer without enzyme for full effect and enzyme alone for no effect
# BoNT-A LC inh2 = BoNT A light chain protease inhibition | inhibition, % at 10 µM | AID 588499 | multiplex microsphere protease substrate cleavage, flow cytometry | 360,000 tested, 0.17% active; further: plate controls were buffer without enzyme for full effect and enzyme alone for no effect
# * = called active by the depositor; ? = inconclusive; . = no result given. An excerpt weighted towards active compounds, which were near 3.5% of everything screened. Unless noted, no stated cut-off is given here; in the data, active means inhibition above about 30%; inconclusive means no clear call, values can overlap the other calls; inactive means below that.
SMILES,SARS 3CLpro inh,Autofluor counter,BoNT-F LC inh,Anthrax LF prot,BoNT-A LC inh2
COc1ccc(NC(=O)c2cc(-c3cccnc3)nc3c(C)c(C)ccc23)c(OC)c1,-1.9,17562*,9.4,-0.1,9.2
COc1ccc(-c2nn3c(-c4cccc(C)c4)nnc3s2)cc1OC,3.5,16794*,-5.0,-4.6,-2.6
Cc1c(NC(=O)c2cc(-n3cnnc3)ccc2Cl)cccc1-c1nc2ccccc2s1,1.6,22973*,-2.8,-1.9,-0.8
Cc1cc(OC(F)F)ccc1NC(=S)NC1CCCC1,-1.4,5420,5.9,-4.0,1.3
CS(=O)(=O)N(Cc1ccccc1)c1ccc(C(=O)NCc2cccnc2)cc1,6.8,4213,0.0,-0.7,-0.5
COc1ccc(-n2c(SC)nc(O)c(Cc3ccccc3)c2=O)cc1,6.3,22787*,-1.6,0.0,?
CC(C)CNC(=O)c1noc2c1CCCC2,2.4,5071,-1.0,2.4,-0.2
Cc1cc(N2CCOCC2)nc2ccc(NC(=O)CCC(=O)N3CCCCC3)cc12,1.4,23643*,-1.9,-2.9,-1.4
N#Cc1c(-c2ccccc2)cc(-c2ccccc2)nc1SCC(=O)NCC(=O)O,5.5,4402,-9.3,2.8,0.2
CCc1nnc(NC(=O)CS(=O)(=O)c2ccccc2)s1,-8.2,3602,7.5,4.1,1.3
COc1ccc(-c2oc(NC(=O)CSc3ncn[nH]3)c(C#N)c2-c2ccc(OC)cc2)cc1,-1.1,22915*,-4.1,-7.9,-2.0
N#Cc1cnn(Cc2ccccc2)c1/N=C/N1CCOCC1,2.3,4195,-5.4,1.6,-0.3
O=C1/C(=C\c2ccc(Cl)c(Cl)c2)N2CCC1CC2,-1.0,3325,?,31.6*,-5.8
O=C1OC(c2ccccc2)(c2ccccc2)c2ccsc21,.,3494,-4.6,-7.3,-0.2
Cc1cc(/C=N\NC(=O)CC(=O)NC2CCCCC2)c(C)n1-c1ccc(Cl)c(Cl)c1,5.3,24080*,-3.8,-3.1,-2.7
C(=N\n1cnnc1)/c1cccc(OCCOc2ccccc2)c1,-4.8,2337,-1.9,-3.9,-0.1
CC1(C)C(c2ccccn2)=[N+]([O-])C(C)(C)N1O,0.4,4416,-2.2,1.2,-0.5
O=c1[nH]c2ccc(NS(=O)(=O)c3ccc(Cl)cc3)cc2[nH]1,3.0,2167,0.2,-2.3,-0.5
C/C(=N/Nc1ncc(C(F)(F)F)cc1Cl)c1ccncc1,4.1,5224,-5.8,-4.3,-0.6
CCOC(=O)C1=NN(N=O)C2(CC(=O)N(c3cc(C)cc(C)c3)C2=O)C1 (centres undefined),-3.2,24546*,-9.2,-1.8,-3.6
CC1CCc2[nH]nc(C(=O)O)c2C1 (centres undefined),-4.4,20725*,2.6,-8.3,1.7
CCN(CC)C(=O)c1ccccc1NC(=O)c1ccccc1C,2.6,3244,7.8,3.2,1.0
CC(OC(=O)CN(C)S(=O)(=O)c1ccc(Cl)cc1)C(=O)Nc1ncc(Cl)cc1Cl (centres undefined),-1.1,23244*,-1.9,-0.6,0.5
O=C(c1cc2ccccn2n1)N1CCN(c2cccc(C(F)(F)F)c2)CC1,0.6,20114*,0.4,0.3,-0.1
Cc1ccc(S(=O)(=O)NCCOCCNS(=O)(=O)c2ccc(C)cc2)cc1,2.2,16362*,-0.4,1.5,0.2
SMILES,SARS 3CLpro inh,Autofluor counter,BoNT-F LC inh,Anthrax LF prot,BoNT-A LC inh2
COc1cccc(CNCCSc2nnnn2C)c1OC,3.0,22850*,-5.8,-2.5,-1.7
CCC(=O)N1c2ccccc2NC2=C(C(=O)CCC2)C1c1ccccc1 (centres undefined),1.2,8244,-8.8,-2.9,-0.9
COC(=O)c1ccc(OCC2c3cc(OC)c(OC)cc3CCN2C(=O)c2ccco2)cc1 (centres undefined),1.9,19776*,4.1,-7.6,2.7
Cn1ccnc1SCc1cc(=O)[nH]c2ccccc12,-0.5,11368,-5.0,-2.1,0.2
CC1CCN(S(=O)(=O)c2ccc(C(=O)Nc3sccc3C(N)=O)cc2)CC1,-0.1,5456,-4.6,-1.2,-0.2
COc1cccc(OC)c1C(=O)Nc1ccc2c(c1)OCCO2,4.0,25227*,-5.1,-0.9,-4.4
COc1ccc(CN(C(=O)CNC(=O)c2ccco2)C(C(=O)NCC2CCCO2)c2ccc(OC)c(OC)c2)cc1 (centres undefined),-1.0,3500,-24.9,-6.2,1.7
COc1ccc(NC(=O)Nc2cc(C)ccc2OC(F)F)c(OC)c1,-0.7,22223*,1.4,-6.2,2.3
Cc1cc(C)n(-c2nc3ccccc3nc2N2CCN(S(=O)(=O)c3ccc(F)c(C)c3)CC2)n1,-0.2,7375,12.2,11.4,24.1
